Tests used:
[1] = biological target: T1, Serine/threonine-protein kinase Nek9 (Homo sapiens) (UniProt Q8TD19); conditions: at 1 µM;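 note: each value is a mean percent inhibition of NEK9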
T1 sequence (whole entry): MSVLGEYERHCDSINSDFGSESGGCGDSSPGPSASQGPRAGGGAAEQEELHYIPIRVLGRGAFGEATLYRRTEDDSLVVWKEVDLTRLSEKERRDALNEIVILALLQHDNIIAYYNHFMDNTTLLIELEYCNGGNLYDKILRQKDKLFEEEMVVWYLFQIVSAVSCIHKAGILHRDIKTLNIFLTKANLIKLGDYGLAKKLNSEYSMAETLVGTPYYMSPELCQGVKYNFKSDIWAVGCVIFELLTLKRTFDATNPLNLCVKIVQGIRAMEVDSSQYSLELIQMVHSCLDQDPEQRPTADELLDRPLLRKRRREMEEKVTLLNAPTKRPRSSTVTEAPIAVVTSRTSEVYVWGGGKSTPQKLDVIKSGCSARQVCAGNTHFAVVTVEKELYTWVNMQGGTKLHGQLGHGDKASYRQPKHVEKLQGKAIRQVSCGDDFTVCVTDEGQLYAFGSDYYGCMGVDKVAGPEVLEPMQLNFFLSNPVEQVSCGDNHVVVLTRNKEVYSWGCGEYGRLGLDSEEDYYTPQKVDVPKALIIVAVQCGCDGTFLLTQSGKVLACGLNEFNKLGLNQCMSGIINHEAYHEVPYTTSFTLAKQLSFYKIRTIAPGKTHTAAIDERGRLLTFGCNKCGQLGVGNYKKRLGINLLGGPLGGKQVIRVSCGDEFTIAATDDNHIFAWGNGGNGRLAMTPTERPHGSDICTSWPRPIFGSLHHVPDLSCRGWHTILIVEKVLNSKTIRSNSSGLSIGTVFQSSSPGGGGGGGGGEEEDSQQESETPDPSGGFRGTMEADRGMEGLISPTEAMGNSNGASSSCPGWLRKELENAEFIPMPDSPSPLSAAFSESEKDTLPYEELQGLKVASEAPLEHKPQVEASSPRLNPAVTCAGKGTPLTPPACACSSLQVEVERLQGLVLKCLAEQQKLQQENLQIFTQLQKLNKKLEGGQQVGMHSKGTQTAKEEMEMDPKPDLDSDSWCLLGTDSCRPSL

[2] = biological target: Serine/threonine-protein kinase PLK1 (Homo sapiens) (UniProt P53350); conditions: at 0.1 µM
[3] = biological target: Serine/threonine-protein kinase PLK1 (Homo sapiens) (UniProt P53350); conditions: at 1 µM
[4] = biological target: T2, Dual specificity protein kinase TTK (Homo sapiens) (UniProt P33981); conditions: at 0.1 µM
T2 sequence (whole entry): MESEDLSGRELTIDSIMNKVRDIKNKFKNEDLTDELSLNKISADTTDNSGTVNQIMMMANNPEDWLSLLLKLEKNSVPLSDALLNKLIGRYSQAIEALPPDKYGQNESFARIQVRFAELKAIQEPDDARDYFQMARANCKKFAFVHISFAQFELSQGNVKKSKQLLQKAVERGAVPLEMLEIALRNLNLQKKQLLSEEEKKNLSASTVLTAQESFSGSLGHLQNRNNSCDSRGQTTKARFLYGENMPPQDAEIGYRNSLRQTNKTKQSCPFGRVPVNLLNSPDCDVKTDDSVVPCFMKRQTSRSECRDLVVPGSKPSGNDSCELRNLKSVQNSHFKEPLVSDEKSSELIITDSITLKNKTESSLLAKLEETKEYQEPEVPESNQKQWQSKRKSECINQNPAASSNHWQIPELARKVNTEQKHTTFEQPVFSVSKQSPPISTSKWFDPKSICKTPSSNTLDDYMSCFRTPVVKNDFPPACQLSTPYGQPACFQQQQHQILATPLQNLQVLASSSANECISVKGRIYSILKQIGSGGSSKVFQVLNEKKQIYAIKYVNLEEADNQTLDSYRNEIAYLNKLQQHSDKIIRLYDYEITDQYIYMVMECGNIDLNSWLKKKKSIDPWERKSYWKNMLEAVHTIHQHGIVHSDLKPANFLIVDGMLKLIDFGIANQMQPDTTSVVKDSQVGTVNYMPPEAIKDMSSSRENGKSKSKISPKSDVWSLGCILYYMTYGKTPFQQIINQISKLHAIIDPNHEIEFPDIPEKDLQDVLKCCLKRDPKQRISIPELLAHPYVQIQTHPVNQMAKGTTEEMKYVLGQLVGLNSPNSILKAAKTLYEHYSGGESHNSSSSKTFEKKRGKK

[5] = system: T3, Receptor-type tyrosine-protein kinase FLT3 (Homo sapiens), P36888 [D835Y]; conditions: at 1 µM
T3 sequence (whole entry): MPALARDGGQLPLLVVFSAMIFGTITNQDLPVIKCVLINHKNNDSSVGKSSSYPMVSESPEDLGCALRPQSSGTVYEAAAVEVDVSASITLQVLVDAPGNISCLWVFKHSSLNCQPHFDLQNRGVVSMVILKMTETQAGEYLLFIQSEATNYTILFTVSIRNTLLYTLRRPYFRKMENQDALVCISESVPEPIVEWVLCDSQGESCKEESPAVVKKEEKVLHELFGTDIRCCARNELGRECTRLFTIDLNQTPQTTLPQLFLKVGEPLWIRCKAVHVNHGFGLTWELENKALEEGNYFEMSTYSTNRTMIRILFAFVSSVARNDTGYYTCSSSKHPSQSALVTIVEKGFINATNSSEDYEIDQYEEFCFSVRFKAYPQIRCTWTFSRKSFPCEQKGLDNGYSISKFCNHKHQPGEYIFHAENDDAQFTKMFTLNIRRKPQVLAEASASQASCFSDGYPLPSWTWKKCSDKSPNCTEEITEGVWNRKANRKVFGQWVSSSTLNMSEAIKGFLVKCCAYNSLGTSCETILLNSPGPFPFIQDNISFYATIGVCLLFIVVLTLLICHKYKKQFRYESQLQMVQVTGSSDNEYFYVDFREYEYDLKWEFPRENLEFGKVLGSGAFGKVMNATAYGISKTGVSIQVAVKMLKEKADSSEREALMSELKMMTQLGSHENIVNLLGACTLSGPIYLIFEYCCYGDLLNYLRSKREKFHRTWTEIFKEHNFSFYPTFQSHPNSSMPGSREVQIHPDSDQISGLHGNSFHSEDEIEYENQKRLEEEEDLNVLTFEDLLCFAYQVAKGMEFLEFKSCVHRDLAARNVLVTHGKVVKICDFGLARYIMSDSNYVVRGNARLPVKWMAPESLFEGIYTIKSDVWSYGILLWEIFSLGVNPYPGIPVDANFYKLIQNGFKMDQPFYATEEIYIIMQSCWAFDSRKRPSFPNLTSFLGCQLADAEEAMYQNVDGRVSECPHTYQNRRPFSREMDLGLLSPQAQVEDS

[6] = biological target: Vascular endothelial growth factor receptor 3 (Homo sapiens) (UniProt P35916); conditions: at 0.1 µM
Sequence of Vascular endothelial growth factor receptor 3 (Homo sapiens) (P35916 whole entry): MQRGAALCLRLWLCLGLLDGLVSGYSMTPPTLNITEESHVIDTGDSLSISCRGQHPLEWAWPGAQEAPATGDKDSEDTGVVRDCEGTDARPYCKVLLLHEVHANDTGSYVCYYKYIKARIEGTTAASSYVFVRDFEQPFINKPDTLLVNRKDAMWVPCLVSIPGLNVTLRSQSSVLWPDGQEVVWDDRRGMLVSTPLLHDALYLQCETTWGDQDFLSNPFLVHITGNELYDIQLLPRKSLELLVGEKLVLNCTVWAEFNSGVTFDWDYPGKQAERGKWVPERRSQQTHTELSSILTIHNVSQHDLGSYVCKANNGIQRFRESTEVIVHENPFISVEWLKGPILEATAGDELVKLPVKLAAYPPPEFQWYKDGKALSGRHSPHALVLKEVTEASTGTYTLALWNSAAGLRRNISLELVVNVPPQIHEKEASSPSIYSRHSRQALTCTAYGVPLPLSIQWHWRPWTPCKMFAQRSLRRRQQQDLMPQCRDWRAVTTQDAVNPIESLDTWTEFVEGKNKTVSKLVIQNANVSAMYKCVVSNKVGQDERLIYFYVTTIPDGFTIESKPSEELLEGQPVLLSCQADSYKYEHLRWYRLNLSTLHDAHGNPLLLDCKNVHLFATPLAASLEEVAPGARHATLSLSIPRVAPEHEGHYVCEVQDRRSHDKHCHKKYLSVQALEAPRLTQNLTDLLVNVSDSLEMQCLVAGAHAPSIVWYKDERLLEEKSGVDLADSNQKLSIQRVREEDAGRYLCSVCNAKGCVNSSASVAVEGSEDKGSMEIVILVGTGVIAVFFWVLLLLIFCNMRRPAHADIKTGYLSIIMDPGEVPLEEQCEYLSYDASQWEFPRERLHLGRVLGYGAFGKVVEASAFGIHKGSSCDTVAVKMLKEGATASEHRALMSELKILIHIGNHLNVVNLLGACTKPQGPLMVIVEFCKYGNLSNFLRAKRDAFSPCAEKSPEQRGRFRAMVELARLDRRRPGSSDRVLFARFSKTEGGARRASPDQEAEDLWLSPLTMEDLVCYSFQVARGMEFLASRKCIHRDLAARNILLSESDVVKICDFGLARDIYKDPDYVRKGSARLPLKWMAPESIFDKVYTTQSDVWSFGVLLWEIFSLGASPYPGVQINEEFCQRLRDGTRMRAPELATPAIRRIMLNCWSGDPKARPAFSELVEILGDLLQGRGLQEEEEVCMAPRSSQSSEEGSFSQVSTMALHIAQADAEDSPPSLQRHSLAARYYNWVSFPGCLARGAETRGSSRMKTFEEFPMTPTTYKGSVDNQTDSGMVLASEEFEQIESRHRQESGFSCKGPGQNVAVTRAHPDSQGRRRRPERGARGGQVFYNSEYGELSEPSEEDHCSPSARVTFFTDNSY

[7] = biological target: Vascular endothelial growth factor receptor 3 (Homo sapiens) (UniProt P35916); conditions: at 1 µM
[8] = biological target: Macrophage colony-stimulating factor 1 receptor (Homo sapiens) (UniProt P07333); conditions: at 0.1 µM
Sequence of Macrophage colony-stimulating factor 1 receptor (Homo sapiens) (P07333 whole entry): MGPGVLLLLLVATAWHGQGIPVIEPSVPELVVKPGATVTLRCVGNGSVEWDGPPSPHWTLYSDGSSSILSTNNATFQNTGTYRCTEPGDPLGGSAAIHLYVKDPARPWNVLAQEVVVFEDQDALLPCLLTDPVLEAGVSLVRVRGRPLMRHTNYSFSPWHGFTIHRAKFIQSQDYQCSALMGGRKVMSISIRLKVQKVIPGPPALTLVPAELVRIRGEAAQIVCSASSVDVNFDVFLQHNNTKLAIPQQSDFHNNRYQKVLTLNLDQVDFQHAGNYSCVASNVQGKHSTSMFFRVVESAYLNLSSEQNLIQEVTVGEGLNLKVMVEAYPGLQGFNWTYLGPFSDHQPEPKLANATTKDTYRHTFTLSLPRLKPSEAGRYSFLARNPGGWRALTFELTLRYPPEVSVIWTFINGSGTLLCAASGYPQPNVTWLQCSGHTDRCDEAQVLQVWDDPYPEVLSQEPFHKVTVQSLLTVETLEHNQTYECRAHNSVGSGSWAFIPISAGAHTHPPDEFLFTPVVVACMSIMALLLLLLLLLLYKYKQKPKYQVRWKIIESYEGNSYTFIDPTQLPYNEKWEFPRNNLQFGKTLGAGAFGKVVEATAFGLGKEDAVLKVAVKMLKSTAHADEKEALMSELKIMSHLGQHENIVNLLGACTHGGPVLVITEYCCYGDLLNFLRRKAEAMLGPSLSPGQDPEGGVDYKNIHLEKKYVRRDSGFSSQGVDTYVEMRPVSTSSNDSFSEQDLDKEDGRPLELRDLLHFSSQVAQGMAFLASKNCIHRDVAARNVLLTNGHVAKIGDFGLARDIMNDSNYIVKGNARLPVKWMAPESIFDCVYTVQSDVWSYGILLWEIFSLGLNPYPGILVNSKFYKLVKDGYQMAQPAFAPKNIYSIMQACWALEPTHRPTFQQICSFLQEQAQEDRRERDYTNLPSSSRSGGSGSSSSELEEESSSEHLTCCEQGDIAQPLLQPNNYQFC

[9] = biological target: Macrophage colony-stimulating factor 1 receptor (Homo sapiens) (UniProt P07333); conditions: at 1 µM
[10] = biological target: Tyrosine-protein kinase Fyn (Homo sapiens) (UniProt P06241); conditions: at 0.1 µM
Sequence of Tyrosine-protein kinase Fyn (Homo sapiens) (P06241 2-537 limits assumed): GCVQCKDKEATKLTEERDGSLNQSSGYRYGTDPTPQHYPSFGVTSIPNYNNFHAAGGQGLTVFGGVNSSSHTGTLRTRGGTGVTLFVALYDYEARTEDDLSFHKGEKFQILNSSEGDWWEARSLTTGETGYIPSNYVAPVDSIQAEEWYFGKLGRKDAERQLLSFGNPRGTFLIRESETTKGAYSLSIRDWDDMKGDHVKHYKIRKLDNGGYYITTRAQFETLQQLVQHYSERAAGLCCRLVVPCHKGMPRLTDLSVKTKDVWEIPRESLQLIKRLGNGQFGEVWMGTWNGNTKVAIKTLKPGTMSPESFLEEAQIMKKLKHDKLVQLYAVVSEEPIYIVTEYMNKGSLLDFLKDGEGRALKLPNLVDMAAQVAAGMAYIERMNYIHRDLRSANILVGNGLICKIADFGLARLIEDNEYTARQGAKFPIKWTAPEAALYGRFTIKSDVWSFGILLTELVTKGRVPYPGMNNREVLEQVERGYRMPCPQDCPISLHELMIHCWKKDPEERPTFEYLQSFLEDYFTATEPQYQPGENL

[11] = biological target: Tyrosine-protein kinase Fyn (Homo sapiens) (UniProt P06241); conditions: at 1 µM
[12] = biological target: Tyrosine-protein kinase HCK (Homo sapiens) (UniProt P08631); conditions: at 0.1 µM
Sequence of Tyrosine-protein kinase HCK (Homo sapiens) (P08631 2-526 limits assumed): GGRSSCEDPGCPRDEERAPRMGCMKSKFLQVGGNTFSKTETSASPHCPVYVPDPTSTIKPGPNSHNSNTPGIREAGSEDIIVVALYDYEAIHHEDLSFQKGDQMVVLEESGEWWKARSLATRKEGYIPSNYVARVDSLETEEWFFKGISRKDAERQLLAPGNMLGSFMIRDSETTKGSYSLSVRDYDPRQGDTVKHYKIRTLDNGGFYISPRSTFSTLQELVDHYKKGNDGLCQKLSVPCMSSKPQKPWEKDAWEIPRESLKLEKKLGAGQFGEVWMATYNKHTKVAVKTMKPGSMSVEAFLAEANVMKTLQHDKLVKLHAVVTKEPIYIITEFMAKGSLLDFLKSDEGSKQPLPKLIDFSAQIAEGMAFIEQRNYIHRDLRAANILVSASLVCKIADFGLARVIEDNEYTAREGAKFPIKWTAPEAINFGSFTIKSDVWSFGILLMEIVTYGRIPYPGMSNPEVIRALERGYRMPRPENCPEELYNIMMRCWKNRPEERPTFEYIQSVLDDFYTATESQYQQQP

[13] = biological target: Tyrosine-protein kinase HCK (Homo sapiens) (UniProt P08631); conditions: at 1 µM
[14] = biological target: Insulin-like growth factor 1 receptor (Homo sapiens) (UniProt P08069); conditions: at 0.1 µM
[15] = biological target: Insulin-like growth factor 1 receptor (Homo sapiens) (UniProt P08069); conditions: at 1 µM
[16] = biological target: Insulin receptor (Homo sapiens) (UniProt P06213); conditions: at 0.1 µM
[17] = biological target: Insulin receptor (Homo sapiens) (UniProt P06213); conditions: at 1 µM
[18] = biological target: Insulin receptor-related protein (Homo sapiens) (UniProt P14616); conditions: at 0.1 µM
Sequence of Insulin receptor-related protein (Homo sapiens) (P14616 27-742 limits assumed): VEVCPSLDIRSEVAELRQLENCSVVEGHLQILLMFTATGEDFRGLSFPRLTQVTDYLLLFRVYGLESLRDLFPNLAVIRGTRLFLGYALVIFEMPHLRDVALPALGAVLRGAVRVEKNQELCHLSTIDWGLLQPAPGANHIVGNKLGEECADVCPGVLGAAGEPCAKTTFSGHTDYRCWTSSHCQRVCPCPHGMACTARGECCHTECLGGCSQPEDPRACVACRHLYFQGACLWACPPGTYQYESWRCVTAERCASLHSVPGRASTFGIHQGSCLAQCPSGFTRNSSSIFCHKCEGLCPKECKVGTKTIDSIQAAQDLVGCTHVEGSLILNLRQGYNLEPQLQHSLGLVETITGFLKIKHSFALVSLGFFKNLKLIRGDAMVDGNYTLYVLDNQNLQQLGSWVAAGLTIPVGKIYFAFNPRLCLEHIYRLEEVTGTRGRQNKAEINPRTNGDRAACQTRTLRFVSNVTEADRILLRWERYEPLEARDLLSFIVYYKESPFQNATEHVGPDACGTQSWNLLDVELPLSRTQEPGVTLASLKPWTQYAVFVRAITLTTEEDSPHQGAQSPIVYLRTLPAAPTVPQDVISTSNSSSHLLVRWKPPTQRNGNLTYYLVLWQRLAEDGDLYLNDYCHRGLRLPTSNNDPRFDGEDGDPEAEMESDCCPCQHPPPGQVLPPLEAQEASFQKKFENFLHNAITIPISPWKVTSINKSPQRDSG
Sequence of Insulin receptor-related protein (Homo sapiens) (P14616 747-1297 limits assumed): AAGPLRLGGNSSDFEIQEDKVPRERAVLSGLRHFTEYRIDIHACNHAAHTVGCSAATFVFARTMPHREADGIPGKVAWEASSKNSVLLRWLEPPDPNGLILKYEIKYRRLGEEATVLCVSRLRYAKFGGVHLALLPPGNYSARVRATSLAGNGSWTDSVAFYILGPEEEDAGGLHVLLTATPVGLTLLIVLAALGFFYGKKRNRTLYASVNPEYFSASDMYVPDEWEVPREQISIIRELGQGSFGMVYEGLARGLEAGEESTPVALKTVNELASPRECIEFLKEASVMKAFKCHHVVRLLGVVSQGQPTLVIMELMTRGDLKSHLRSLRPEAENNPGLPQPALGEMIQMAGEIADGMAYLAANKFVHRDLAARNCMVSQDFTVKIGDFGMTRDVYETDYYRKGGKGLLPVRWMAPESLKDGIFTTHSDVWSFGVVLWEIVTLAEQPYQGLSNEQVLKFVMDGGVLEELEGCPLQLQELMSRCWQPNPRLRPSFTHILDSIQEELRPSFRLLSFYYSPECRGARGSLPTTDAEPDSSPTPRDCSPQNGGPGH

[19] = biological target: Insulin receptor-related protein (Homo sapiens) (UniProt P14616); conditions: at 1 µM
[20] = biological target: T4, Tyrosine-protein kinase ITK/TSK (Homo sapiens) (UniProt Q08881); conditions: at 0.1 µM;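 note: mean percent inhibition of ITK from the GSK PKIS screen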
T4 sequence (whole entry): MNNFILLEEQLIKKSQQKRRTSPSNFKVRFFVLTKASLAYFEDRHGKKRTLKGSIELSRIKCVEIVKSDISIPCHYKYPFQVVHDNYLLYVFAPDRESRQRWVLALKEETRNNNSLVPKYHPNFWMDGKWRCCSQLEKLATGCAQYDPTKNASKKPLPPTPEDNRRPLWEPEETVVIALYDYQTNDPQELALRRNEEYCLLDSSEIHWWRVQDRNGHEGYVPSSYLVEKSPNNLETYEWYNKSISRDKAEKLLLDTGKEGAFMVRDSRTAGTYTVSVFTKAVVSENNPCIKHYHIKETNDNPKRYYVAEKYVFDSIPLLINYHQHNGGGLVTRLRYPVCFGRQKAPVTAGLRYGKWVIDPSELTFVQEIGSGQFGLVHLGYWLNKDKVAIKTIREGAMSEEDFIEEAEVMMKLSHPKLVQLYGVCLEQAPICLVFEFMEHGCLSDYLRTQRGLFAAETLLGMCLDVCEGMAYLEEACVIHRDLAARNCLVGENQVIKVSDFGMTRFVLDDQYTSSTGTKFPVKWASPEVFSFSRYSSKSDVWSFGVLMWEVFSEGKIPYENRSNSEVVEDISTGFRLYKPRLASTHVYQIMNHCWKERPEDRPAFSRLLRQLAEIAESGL

Compound: COc1c(C(N)=O)cc(-c2ccc(Cl)cc2)cc1-c1ccc(S(N)(=O)=O)cc1
- inhibition [1]: 5.67%
- inhibition [2]: 4.84%
- inhibition [3]: 8.71%
- inhibition [4]: 11.8%
- inhibition [5]: 0.7%
- inhibition [6]: 2.5%
- inhibition [7]: 0.39%
- inhibition [8]: 5.24%
- inhibition [9]: 4.74%
- inhibition [10]: 1.12%
- inhibition [11]: 2.81%
- inhibition [12]: 6.39%
- inhibition [13]: 7.93%
- inhibition [14]: 7.44%
- inhibition [15]: 4.41%
- inhibition [16]: 9.51%
- inhibition [17]: 5.04%
- inhibition [18]: 2.33%
- inhibition [19]: 3.46%
- inhibition [20]: 2.02%

Compound: CC1(C)CC(n2cnc(-c3ccc(F)cc3)c2-c2ccnc(N)n2)CC(C)(C)N1
- inhibition [1]: 2.47%
- inhibition [2]: 2.09%
- inhibition [3]: 0.76%
- inhibition [4]: -0.55%
- inhibition [5]: 0.24%
- inhibition [6]: 3.06%
- inhibition [7]: 2.77%
- inhibition [8]: 1.31%
- inhibition [9]: 0.54%
- inhibition [10]: 1.49%
- inhibition [11]: 2.65%
- inhibition [12]: 2.18%
- inhibition [13]: 3.22%
- inhibition [14]: 1.3%
- inhibition [15]: 3.3%
- inhibition [16]: 4.97%
- inhibition [17]: 4.07%
- inhibition [18]: -0.08%
- inhibition [19]: -1.13%
- inhibition [20]: 0.29%

Compound: CCS(=O)(=O)c1ccc(OC)c(Nc2ncc(-c3cccc(F)c3)o2)c1
- inhibition [1]: 16.1%
- inhibition [2]: 7.8%
- inhibition [3]: 9.98%
- inhibition [4]: 10.5%
- inhibition [5]: 60.3%
- inhibition [6]: 36.4%
- inhibition [7]: 86.8%
- inhibition [8]: 33.7%
- inhibition [9]: 66.7%
- inhibition [10]: 30.1%
- inhibition [11]: 72.4%
- inhibition [12]: 33%
- inhibition [13]: 74.3%
- inhibition [14]: 5.72%
- inhibition [15]: 6.74%
- inhibition [16]: 7.03%
- inhibition [17]: 8.47%
- inhibition [18]: 2.84%
- inhibition [19]: 4.59%
- inhibition [20]: 2.16%

Compound: COc1ccc(-c2nn3ncccc3c2-c2ccnc(Nc3ccc(F)c(F)c3)n2)cc1
- inhibition [1]: 7.17%
- inhibition [2]: 1.8%
- inhibition [3]: 2.27%
- inhibition [4]: 15.1%
- inhibition [5]: 2.1%
- inhibition [6]: 4.09%
- inhibition [7]: 8.94%
- inhibition [8]: 5.19%
- inhibition [9]: 14.8%
- inhibition [10]: 2.85%
- inhibition [11]: 12.1%
- inhibition [12]: 3.38%
- inhibition [13]: 16.5%
- inhibition [14]: 2.75%
- inhibition [15]: 3.2%
- inhibition [16]: 4.32%
- inhibition [17]: 2.06%
- inhibition [18]: 3.12%
- inhibition [19]: 3.47%
- inhibition [20]: 0.92%

Compound: CS(=O)(=O)CCNCc1ccoc1-c1ccc2ncnc(Nc3ccc(OCc4ccccc4)cc3)c2c1
- inhibition [1]: 1.8%
- inhibition [2]: 2.42%
- inhibition [3]: 3.33%
- inhibition [4]: 3.38%
- inhibition [5]: 2.16%
- inhibition [6]: 2.25%
- inhibition [7]: 2.83%
- inhibition [8]: -0.38%
- inhibition [9]: 6.09%
- inhibition [10]: 1.81%
- inhibition [11]: 7.94%
- inhibition [12]: 0.7%
- inhibition [13]: 5.65%
- inhibition [14]: 1.37%
- inhibition [15]: -0.73%
- inhibition [16]: 0.36%
- inhibition [17]: 1.13%
- inhibition [18]: -1.72%
- inhibition [19]: 0.44%
- inhibition [20]: -0.12%

Compound: COc1cc(N2CCN(C(C)C)CC2)ccc1Nc1nc(Nc2cccc3ncccc23)c2cc[nH]c2n1
- inhibition [1]: -1.45%
- inhibition [2]: -0.26%
- inhibition [3]: 0.8%
- inhibition [4]: 52.1%
- inhibition [5]: 1.87%
- inhibition [6]: 0.19%
- inhibition [7]: 0.22%
- inhibition [8]: 1.9%
- inhibition [9]: 3.33%
- inhibition [10]: 2.06%
- inhibition [11]: 2.23%
- inhibition [12]: 0.79%
- inhibition [13]: 1.71%
- inhibition [14]: 12%
- inhibition [15]: 60.5%
- inhibition [16]: 22.6%
- inhibition [17]: 82.1%
- inhibition [18]: -1.05%
- inhibition [19]: 14.8%
- inhibition [20]: -0.09%
